Cav32 inh = human Cav3.2 channel inhibition, primary screen | O95180 | B-score at 10 µM | Cav3.2-expressing cells, Fluo-4 calcium fluorescence FDSS; active compounds read low | 100,000 compounds, 4% hits;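 active = single-dose well whose peak fluorescence ratio is a statistical outlier from its plate by either plate-standardised score or position-corrected B-score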
CYP2C9 inhib = blocks human cytochrome P450 2C9. P11712. CYP2C9 Supersomes, luciferin-H conversion, luminescence. inhibition, % at 5 µM. 96,000 compounds, 20% hits;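 active = blocking of liver enzyme CYP2C9 beyond about 50% at 5 µM, limit read from the data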
CYP2C19 act = cytochrome P450 2C19 (human) activation | recombinant CYP2C19, luciferin-H EGE luminescence; active compounds read high; 0 = fully inhibited enzyme, 1 = untreated enzyme | activation factor at 5 µM | AID 1025 | 96,000 tested, under 10 active;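 active = activation factor of at least 2 at 5 µM in the primary screen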;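 also: 0 = wells with 2.5 mM tranylcypromine and 1 = vehicle-only wells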
CYP2C9 act = increases human cytochrome P450 2C9 activity | P11712 | recombinant CYP2C9, luciferin-H conversion, luminescence; active compounds read high; factor 1 = untreated enzyme, 0 = blocked | activation factor at 5 µM | 96,000 compounds, 1.4% hits | AID 1024;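 active = activation factor of 2 or more for CYP2C9 at a 5 µM dose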;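 also: 0 = sulfaphenazole-blocked wells and 1 = vehicle-only wells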
CYP2C19 inh = blocks human cytochrome P450 2C19. P33261. CYP2C19 Supersomes, luciferin-H EGE luminescence, 30 min. inhibition, % at 5 µM. 96,000 compounds, 21% hits;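 active = CYP2C19 inhibition above a set limit at 5 µM in the primary screen, cut at about 50% in these data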;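 also: plate controls were negative control wells for no effect and 2.5 mM tranylcypromine positive control for full effect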
* marks the source's active call; other numbers are inactive results; . = not tested or not shown. Compounds with a hit are over-represented: about 27% of the library has one in this group of screens.

SMILES	Cav32 inh	CYP2C9 inhib	CYP2C19 act	CYP2C9 act	CYP2C19 inh
Cc1c(Cl)c(C(=O)N2CCCc3ccccc32)nn1C	0.33	-12	0.7	1.1	34
O=C(O)c1ccccc1C(=O)N1CCN(c2ccccc2)CC1	.	2	1.1	1	-6
CC1(C)Cc2c(C#N)c(SCCOc3ccccc3)nc(N3CCOCC3)c2CO1	-3.5	99*	0.1	0	89*
COc1ccc(CC(=O)N2CCN(c3ccc(C4=NNC(=O)CC4C)cc3)CC2)cc1 (stereo not drawn)	.	6	0.9	0.9	6
Cn1nc(C(F)(F)F)c(/C=N/OCc2c(Cl)cccc2Cl)c1Cl	-0.36	80*	0.5	0.2	52*
CC1CCCCC1NC(=O)c1ccc(CNc2c(N3CCCC3)c(=O)c2=O)cc1 (stereo not drawn)	-0.65	5	1.1	1	-7
O=C(Nc1ccc2oc(-c3ccncc3)nc2c1)c1cccs1	1.1	85*	0.7	0.2	28
CC(C)CCSc1nnc(Cn2c(=O)sc3ccccc32)n1C	0.5	.	.	.	.
Oc1ccc(N2CCN(C(c3cccnc3)c3nnnn3Cc3ccccc3)CC2)cc1 (stereo not drawn)	0.44	57*	0.5	0.4	52*
Cc1cc(Oc2ccccc2)nc(SCC(=O)Nc2ccc(Cl)cc2Cl)n1	-5.8*	93*	0	0.1	99*
CC1=C(C(=O)OCC(C)C)C(c2ccc(F)cc2)NC(=O)N1 (stereo not drawn)	0.56	29	0.1	0.7	90*
CC1CN(C(=O)CSc2nc(-c3ccccc3)cs2)CC(C)O1 (stereo not drawn)	-0.24	8	0.1	0.9	93*
CCOC(=O)c1oc2cc(O)c(CC)cc2c(=O)c1-c1ccc2c(c1)OCCO2	-0.1	99*	0.7	0	34
CC(C)c1nc(SCC(=O)NCc2ccccc2)n[nH]1	-0.082	-13	0.5	1.1	54*
COC(=O)c1ccc[n+](CCc2c[nH]c3ccccc23)c1	0.3	.	.	.	.
Cc1cc(C)n(-c2nc3c(c(=O)[nH]c(=O)n3C)n2CC(O)COc2ccccc2)n1 (stereo not drawn)	0.71	14	0.8	0.9	25
O=C(CSCc1ccc(Br)cc1)Nc1ccc(S(=O)(=O)N2CCOCC2)cc1	-2.9	45	0.8	0.5	15
O=[N+]([O-])c1cc(F)c(N2CCOCC2)cc1N1CCCCC1	-1.1	40	0.7	0.6	26
O=C(CCl)Nc1cc(-c2ccccc2)nn1-c1ccccc1	.	60*	0.2	0.4	83*
C#CCNC(=O)C1=C[C@@H](c2ccc3c(c2)OCO3)C[C@@H](OCCCCO)O1	1.2	.	.	.	.
O=C(O)CC(Cc1ccccc1)c1ccc2c(c1)OCO2 (stereo not drawn)	.	11	0.8	0.9	18
Cc1cc(Cl)c(S(N)(=O)=O)cc1OCC(N)=O	-0.23	-4	1.1	1	-5
Cc1ccccc1OCCn1c(=O)oc2ccccc21	-2.2	69*	0	0.3	99*
CCSc1nnc([C@@H]2CCCN2C(=O)OC(C)(C)C)o1	1.3	11	0.8	0.9	16
CN(C)S(=O)(=O)c1ccc2c(c1)C(CC(=O)O)OC2=O (stereo not drawn)	-0.07	-1	1.1	1	-5
SMILES	Cav32 inh	CYP2C9 inhib	CYP2C19 act	CYP2C9 act	CYP2C19 inh
O=P(O)(O)C(O)C(F)(F)C(F)(F)C(F)(F)C(F)F (stereo not drawn)	.	8	1.2	0.9	-16
Cc1cc(C)c(NC(=O)CSc2nc3c(c(=O)n2C)SC(C)C3)c(C)c1 (stereo not drawn)	0.94	82*	0.7	0.2	32
O=C(CC(Sc1ccccc1)c1cccs1)c1ccco1 (stereo not drawn)	-0.98	95*	0	0.1	100*
COc1ccc(Sc2cnn(-c3ccccc3)c(=O)c2Cl)cc1	-0.5	85*	0.6	0.1	35
CCc1nnc(NC(=O)c2ccc(N(C)S(=O)(=O)c3ccccc3)cc2)s1	0.23	.	.	.	.
O=C(Cc1nc(-c2ccc(Br)s2)cs1)NCCN1CCOCC1	1.1	34	0.2	0.7	77*
CCOc1ccccc1N1CCN(C(=O)c2cc(C)oc2C)CC1	0.0013	27	0.3	0.7	68*

Compound activity from PubChem.
